Pf growth 96h: P. falciparum growth inhibition at 96 hour, primary screen for plastid delayed-death inhibitors; P. falciparum luciferase reporter growth, 96 h; Potency, µM (titrated, usually from 28.7 µM), most hits filed as inhibitors; 320,000 compounds, 6.9% hits
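96 h incubation, 37 C, 5% CO2, of luciferase-reporter P. falciparum-infected RBCs (2% hematocrit, 0.05% parasitemia final) with test compounds; endpoint luminescence.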
SARS PLpro yeast: blocks SARS-CoV papain-like protease in a yeast assay | Potency, µM (series often up to 32.9 µM), actives largely listed as activators | S. cerevisiae expressing SARS-CoV PLpro, growth rescue | AID 485353 | 330,000 compounds, 0.19% hits; calls by dose curve; note: nearly all actives have a fitted effect of over 55% in size
Pf growth 48h: inhibits P. falciparum growth in the first generation, 48 h; AID 504832; 310,000 compounds, 5.9% hits; Potency, µM (top dose mostly 28.7 µM), actives largely listed as inhibitors; P. falciparum luciferase growth in erythrocytes, 48 h
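Cell-based growth assay: transgenic P. falciparum expressing firefly luciferase, cultured in red cells within RPMI 1640 containing 0.5% w/v Albumax, 24 mM bicarbonate and gentamycin. A drop in luciferase activity indicates inhibition.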
AMA1-RON2 inh: AMA1-RON2 (P. falciparum) interaction inhibition; AlphaScreen AMA1-biotinylated RON2 peptide binding; Potency, µM (series often up to 58.2 µM), usual class: inhibitors; 360,000 compounds, 0.2% hits; AID 720542; note: nearly all actives have a fitted effect of over 45% in size
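AMA1 (3D7) with his tag at 25 nM final met compounds first, then biotinylated RON2 peptide at 25 nM; detection used donor plus acceptor beads, 10 µg/mL apiece, read by AlphaScreen after 30 min at room temperature.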
Large screens that a line does not name were inactive. Compounds with a hit are over-represented: about 9.4% of the library has one in this group of screens. Unless noted, calls come from the whole dose curve; as a rule, active = well fitted curve in the direction sought with a large enough effect; inconclusive = small, poorly fitted or top-dose-only effect, or another doubt; inactive = no such curve, though single readings can be large; an effect the other way counts as inactive or inconclusive.

COc1ccc(CN(C)Cc2cc(=O)oc3cc(C)c(C(C)C)cc23)cc1OC	Pf growth 96h inconclusive, Pf growth 48h inconclusive
CCN1CCCC1CNC(=O)Cn1cnc2sc(C)c(S(=O)(=O)N3CCC(C)CC3)c2c1=O (centres undefined)	Pf growth 96h 6.6µM
CCN(CC)S(=O)(=O)c1cc(NC(=O)C(C)Nc2ccccc2N2CCOCC2)ccc1C (centres undefined)	Pf growth 96h 7.4µM, Pf growth 48h inconclusive
CCc1ccccc1OCC(=O)NCC1COc2ccccc2O1 (centres undefined)	none (no result: Pf growth 96h, Pf growth 48h)
COc1ccc(C(=O)OCC(=O)NCCCc2ccccc2)cc1[N+](=O)[O-]	none
COc1ccc(CNC(=O)C(C)n2nc(C)c3c(C)n(-c4ccc(C)cc4)nc3c2=O)cc1 (centres undefined)	Pf growth 48h 13µM
COc1cc(NC(=O)CCc2nnc3ccc(N4CCCCC4)nn23)cc(OC)c1OC	Pf growth 96h 10µM, Pf growth 48h inconclusive
COc1cccc(CN(C(=O)c2cc3ccccc3oc2=O)C2CCS(=O)(=O)C2)c1 (centres undefined)	Pf growth 96h 6.57µM
COc1ccccc1C(=O)NC(=O)OCCn1c(C)cnc1[N+](=O)[O-]	Pf growth 96h 9.3µM
CCC1C/C(=C\c2cc(OC)c(OC)cc2OC)C(=O)/C(=C/c2cc(OC)c(OC)cc2OC)C1 (centres undefined)	Pf growth 96h inconclusive, Pf growth 48h 5.22µM, AMA1-RON2 inh 22.4µM
Cn1c(N2CCOCC2)c(C#N)c2ccccc21	none (no result: Pf growth 48h)
CCOC(=O)c1ccc2c(c1)n(CC)c(C)[n+]2CC	Pf growth 48h inconclusive
CCC(C)(C)n1nnnc1C(c1ccc2ncccc2c1)N1CCN(c2nc3ccccc3s2)CC1 (centres undefined)	Pf growth 48h 5.2µM
CCOC(=O)c1cc2nc(-c3ccccc3)cc(C)n2n1	Pf growth 96h inconclusive
CNC[C@H]1Oc2c(NS(=O)(=O)c3ccc(OC)cc3)cccc2C(=O)N([C@H](C)CO)C[C@@H]1C	none (no result: Pf growth 96h, Pf growth 48h)
O=C(CN1C(=O)c2ccccc2S1(=O)=O)N1CCN(c2ccccc2F)CC1	Pf growth 96h 5.9µM
COc1ccc(C(=O)NC2CCN(S(=O)(=O)c3ccc(F)cc3)CC2)cc1	Pf growth 96h inconclusive
COc1ccc(C(=O)NNC(=O)C(NC(=O)c2ccccc2NC(=O)c2ccco2)C(C)C)cc1 (centres undefined)	none
COc1ccccc1-c1nnc(NC(=O)c2ccc(S(=O)(=O)N3CCCC3)cc2)o1	Pf growth 96h inconclusive, Pf growth 48h inconclusive
CCN(CC(O)Cn1c2ccccc2c2ccccc21)S(=O)(=O)c1ccc(F)cc1 (centres undefined)	Pf growth 96h 13µM (no result: Pf growth 48h)
Cc1ccc(C2(C)NC(=O)N(CC(=O)Nc3nc(-c4ccccn4)cs3)C2=O)cc1 (centres undefined)	Pf growth 96h 3.29µM, Pf growth 48h 2.33µM
CCn1cc(CN2CCCC(C(=O)Nc3cccc(-c4cc5ccccc5[nH]4)c3)C2)cn1 (centres undefined)	SARS PLpro yeast inconclusive, Pf growth 48h 10.4µM
CSc1ccc(/C=C(/NC(=O)c2ccco2)C(=O)N2CCOCC2)cc1	Pf growth 96h inconclusive
CCN1CCCC1CNC(=O)CCNC(=O)c1cc(OC)c(OC)c(OC)c1 (centres undefined)	Pf growth 96h 2.62µM
COc1ccccc1C(=O)NC(CCSC)C(=O)NCCCSc1ccccc1 (centres undefined)	Pf growth 96h inconclusive, Pf growth 48h inconclusive
c1cncc(-c2csc(NCc3ccco3)n2)c1	Pf growth 96h inconclusive (no result: Pf growth 48h)
Cc1n[nH]c(=O)c2c(NC(=O)COC(=O)COc3cccc(Br)c3)oc(C)c12	none
CC(C)Cn1c(SCC(=O)NCc2ccc(Cl)cc2)nnc1-c1cccc(S(=O)(=O)N2CCOCC2)c1	Pf growth 96h 9.3µM, Pf growth 48h inconclusive
COc1cc(C(=O)NCCCN2CCCC2=O)cc(Br)c1OCc1ccccc1	Pf growth 96h inconclusive, Pf growth 48h 9.28µM
S=c1[nH]nc2nnc3ccccc3n12	none
CC(C)Nc1nc(-c2cccnc2)nc(-c2ccccc2)c1C#N	Pf growth 96h inconclusive, Pf growth 48h 8.3µM
S=C(NCc1ccc(Cl)cc1)Nc1ccccc1	none
CN(C)CCN(C(=O)c1cccc2ccccc12)c1nc2cc3c(cc2s1)OCO3	Pf growth 96h inconclusive, Pf growth 48h 9.3µM
COc1ccc(OC)c(NC(=O)c2ccccc2NC(=O)c2ccco2)c1	Pf growth 48h 3.3µM
CNC(=O)c1c(NC(=O)c2nc3ccccc3s2)sc2c1CCC2	none (no result: Pf growth 48h, AMA1-RON2 inh)
Fc1ccc(N2CCN(C(c3cccs3)c3nnnn3CCc3ccccc3)CC2)cc1 (centres undefined)	Pf growth 48h 13µM
COc1ccc(OC)c(NC(=O)c2cccc(C)c2[N+](=O)[O-])c1	Pf growth 96h 1.7µM
Cc1ncc(CN2CCCC(C(=O)Nc3ccc(-c4cccc(F)c4)cc3)C2)cn1 (centres undefined)	Pf growth 96h inconclusive, Pf growth 48h inconclusive
Cc1ccc(C2(CC(=O)O)CCOC(C)(C)C2)cc1 (centres undefined)	Pf growth 96h 9.3µM
